Compounds with a hit are over-represented: about 6.8% of the library has one in this group of screens.
C diff growth = blocks growth of Clostridium difficile; actives 0.25% (n = 86,000); Clostridium difficile clinical isolate growth, OD600, 24 h; hits give low values; growth activity, negative = inhibition, % at 16 µg/mL (by protocol);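 active = mean growth activity at or below -80% and every replicate also at or below -80%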;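 also: 0% = DMSO wells and -100% = levofloxacin 16 µg/mL wells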
Tcruzi prolif = T. cruzi proliferation inhibition | T. cruzi beta-gal in NIH3T3, GalScreen luminescence, 90 h | actives 5.9% (n = 77,000) | inhibition, % at 8.34 µM | AID 624255;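 active = mean inhibition above about 93%, with at least 55% of replicates each passing it, limit read from the data, passing the limit was not always enough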
Pf Dd2 growth = blocks growth of Plasmodium falciparum Dd2 parasites | P. falciparum Dd2 growth, SYBR Green, 72 h; hits give low values | activity change, % at 10 µM | actives 2.3% (n = 94,000) | AID 1159554; in the data active = activity change below about -80%
Starred values were filed as active, the others as inactive; . = no result given; ! = a repeat was not active.

SMILES	C diff growth	Tcruzi prolif	Pf Dd2 growth
C[C@@H]1CCCCO[C@H](CN(C)S(=O)(=O)c2ccccc2)[C@@H](C)CN([C@H](C)CO)C(=O)c2cc(NC(=O)CCCN(C)C)ccc2O1	1.4	-28.2	71.1
C[C@@H]1CN([C@H](C)CO)C(=O)Cc2cc(NC(=O)CCCCCC(=O)Nc3ccccc3N)ccc2O[C@@H]1CN(C)Cc1ccc(C(F)(F)F)cc1	8.4	58.9	-40.4
C[C@@H]1CN([C@@H](C)CO)C(=O)c2cc(NC(=O)Nc3ccccc3)ccc2O[C@@H](C)CCCCO[C@@H]1CN(C)S(=O)(=O)c1ccc(Cl)cc1	.	-119.5	-87.4*
CCCC#Cc1cnc2c(c1)C(=O)N([C@@H](C)CO)C[C@@H](C)[C@@H](CN(C)C(=O)NCCC)O2	0.5	25.0	28.0
COc1ccc2c3c(n(C)c2c1)[C@H](CO)N(CC1CC1)CC31CCN(Cc2ccc(F)cc2)CC1	11.8	.	-85.2*
COc1ccc(S(=O)(=O)Nc2ccc3c(c2)C(=O)N([C@H](C)CO)C[C@H](C)[C@H](CN(C)S(=O)(=O)c2ccc(OC)cc2)OCCCC[C@@H](C)O3)cc1	-3.1	48.4	-41.7
C[C@H](O)C#Cc1ccc([C@H]2[C@H]3CN(C(=O)c4ccc(F)cc4)CCCCN3[C@H]2CO)cc1	-3.4	27.0	5.1
CCCNC(=O)N1CCC2(CC1)CN(C(=O)CCC)[C@H](CO)c1[nH]c3cc(OC)ccc3c12	7.4	.	-39.8
CCCN1C[C@@H](C)[C@H](OC)CN(C)C(=O)c2cc(NS(=O)(=O)CC)ccc2OC[C@@H]1C	-4.1	1.8	5.3
Cc1ccc(S(=O)(=O)Nc2ccc3c(c2)C(=O)N([C@@H](C)CO)C[C@H](C)[C@@H](CN(C)C(=O)Nc2ccc(C(F)(F)F)cc2)OCCCC[C@H](C)O3)cc1	6.7	94.4	-81.6*
C[C@H]1CN([C@@H](C)CO)C(=O)c2cc(C#CCN(C)C)cnc2O[C@@H]1CN(C)Cc1ccc2c(c1)OCO2	.	-9.6	-16.7
C[C@@H]1CCCCO[C@@H](CN(C)S(=O)(=O)c2ccccc2)[C@H](C)CN([C@H](C)CO)C(=O)c2cc(NC(=O)Nc3ccccc3)ccc2O1	.	54.8	-78.4
O=C(C[C@H]1C[C@@H]2c3cc(NC(=O)CC4CC4)ccc3O[C@@H]2[C@@H](CO)O1)NCCN1CCCCC1	1.4	-38.5	17.0
C[C@@H]1CCCCO[C@@H](CN(C)S(=O)(=O)c2ccc(Cl)cc2)[C@@H](C)CN([C@H](C)CO)C(=O)c2cc(NC(=O)Nc3ccccc3)ccc2O1	.	-6.8	-84.3*
C[C@@H]1CCCCO[C@@H](CN(C)S(=O)(=O)c2cccs2)[C@@H](C)CN([C@@H](C)CO)C(=O)c2cc(NC(=O)Nc3ccc(C(F)(F)F)cc3)ccc2O1	4.9	84.4	-87.1*
CN1CCN(C(=O)[C@@H]2[C@@H](CO)[C@@H]3Cn4c(ccc(C5=CCCCC5)c4=O)[C@H]2N3S(C)(=O)=O)CC1	0.9	94.7	.
C[C@@H](NC(=O)C[C@@H]1CC[C@H](NC(=O)C2CC2)[C@@H](CO)O1)c1ccccc1	-1.3	.	24.0
OC[C@@H]1[C@@H](c2ccc(C#Cc3ccccc3F)cc2)[C@H]2CN(CC3CCOCC3)CCCCN12	3.1	88.0	-68.4
O=C(C1CC1)N1CC(=O)N2[C@H](CO)[C@@H](c3ccc(C#CCc4ccccc4)cc3)[C@@H]2C1	-25.8	.	-87.5*
Cc1noc(C)c1S(=O)(=O)Nc1ccc2c(c1)C(=O)N([C@H](C)CO)C[C@@H](C)[C@@H](CN(C)C(=O)NC1CCCCC1)OCCCC[C@@H](C)O2	0.3	-55.1	-83.9*
CO[C@@H]1CN(C)C(=O)c2cc(NC(=O)C3CCCCC3)ccc2OC[C@H](C)N(C)C[C@H]1C	.	-36.0	.
COCCNC(=O)[C@@H]1[C@@H](CO)[C@@H]2Cn3c(ccc(-c4ccc(F)cc4)c3=O)[C@H]1N2C	0.3	-10.3	16.7
CCCC(=O)Nc1ccc2c(c1)OC[C@H](C)N(C(=O)c1ccccn1)C[C@@H](C)[C@@H](OC)CN(C)C2=O	.	38.4	17.5
CCNC(=O)C[C@@H]1CC[C@@H]2[C@H](COC[C@H](O)CN2Cc2ccccc2F)O1	.	-50.7	12.0
COc1ccc(S(=O)(=O)N(C)C[C@H]2Oc3ccc(NS(=O)(=O)c4cccs4)cc3C(=O)N([C@@H](C)CO)C[C@H]2C)cc1	-2.3	38.5	-22.3
SMILES	C diff growth	Tcruzi prolif	Pf Dd2 growth
COc1ccc(CNC(=O)c2cc3c(c(-c4cccc(-c5cccc(C#N)c5)c4)n2)[C@H](CCO)N([S@@](=O)C(C)(C)C)C3)cc1	.	89.8	-79.6
CC(=O)[C@@]12O[C@]3(COC[C@H](c4ccccc4)N3C1=O)[C@@H]1C(=O)N(c3ccccc3)C(=O)[C@@H]12	-0.7	.	.
COc1ccc2c3c([nH]c2c1)[C@H](CO)N(C(=O)C1CCCCC1)CC31CCN(Cc2nccs2)CC1	-2.5	.	-88.1*
C[C@H](CO)N1C[C@H](C)[C@H](CN(C)Cc2ccccc2)Oc2c(NC(=O)Nc3ccc(C(F)(F)F)cc3)cccc2C1=O	13.1	63.6	-0.4
C[C@@H]1CN([C@@H](C)CO)C(=O)CCCn2nncc2CO[C@@H]1CN(C)CC1CCCC1	-4.3	-37.8	-25.0
COc1ccc2c3c(n(C)c2c1)[C@@H](CO)N(Cc1ccccc1OC)CC31CCN(CC2CC2)CC1	13.2	.	-90.7*
Cc1ccc(-c2ccc3c(c2)O[C@H](CN(C)C(=O)C2CC2)[C@H](C)CN([C@@H](C)CO)S3(=O)=O)cc1	.	41.0	-5.0
Cc1ccc(S(=O)(=O)N(C)C[C@H]2OCCCC[C@@H](C)Oc3ccc(NS(=O)(=O)c4ccc(Cl)cc4)cc3C(=O)N([C@H](C)CO)C[C@@H]2C)cc1	-2.6	76.0	-27.1
C[C@H](CO)N1C[C@H](C)[C@@H](CN(C)C(=O)Nc2ccc(-c3ccccc3)cc2)OCc2ccccc2-c2c(n(C)c3ccccc23)C1=O	7.4	.	-94.1*
CC(C)C#Cc1ccc2c(c1)O[C@@H](CN(C)Cc1ccncc1)[C@H](C)CN([C@@H](C)CO)S2(=O)=O	-8.6	121.2*	-73.7
CC(C)NC(=O)N(C)C[C@@H]1Oc2cc(C3=CCCC3)ccc2S(=O)(=O)N([C@H](C)CO)C[C@H]1C	-5.3	-3.5	7.2
C[C@@H]1CN([C@H](C)CO)S(=O)(=O)c2ccc(-c3ccncc3)cc2O[C@H]1CN(C)Cc1ccc(Oc2ccccc2)cc1	10.7	52.6	-87.4*
COc1ccc(S(=O)(=O)N(C)C[C@H]2OCCCC[C@H](C)Oc3ccc(NC(=O)NC4CCCCC4)cc3C(=O)N([C@H](C)CO)C[C@H]2C)cc1	5.9	95.4	-85.5*
COc1ccc(NC(=O)N(C)C[C@H]2OCCCC[C@@H](C)Oc3ccc(NC(=O)Nc4ccc(C(F)(F)F)cc4)cc3C(=O)N([C@@H](C)CO)C[C@@H]2C)cc1	0.8	83.1	-83.7*
